“And” between values parts separate entries of the source, which are not always exact repeats. Identical values can stand only once. Counter-ions that a name gives are not always drawn.
Experiments:
Test in all cases: cell viability relative to vehicle control; higher = less cytotoxic
Settings in all cases: 10 µM
K562 = tested on: K562
How it was run: (§1)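 CRISPR-edited SRSF2 P95 mutant and isogenic wild-type clones of four leukaemia lines were screened against Selleck bioactive, kinase and epigenetic probe libraries, with identity-inconsistent compounds removed. Compounds were acoustically dispensed into 384-well plates at a single 10 µM dose, with 2000 cells in 50 µL medium per well. After 48 h, supernatant was removed and CellTiter-Glo luminescence was read. Viability was expressed as percent of the on-plate DMSO vehicle control, analysed in Genedata Screener.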

MARIMO = tested on: MARIMO
How it was run: as §1

MOLM14 = tested on: MOLM14
How it was run: as §1

OCI-AML2 = tested on: OCI-AML2
How it was run: as §1

SMILES | cell viability (K562; SRSF2 genotype: SRSF2 P95H/wt) | cell viability (K562; SRSF2 genotype: SRSF2 wt/wt) [%] | cell viability (MARIMO; SRSF2 genotype: SRSF2 P95H/wt) [%] | cell viability (MARIMO; SRSF2 genotype: SRSF2 wt/wt) [%] | cell viability (MOLM14; SRSF2 genotype: SRSF2 P95H/wt) [%] | cell viability (MOLM14; SRSF2 genotype: SRSF2 wt/wt) [%] | cell viability (OCI-AML2; SRSF2 genotype: P95H/wt) [%] | cell viability (OCI-AML2; SRSF2 genotype: wt/wt) [%]
Fc1ccc2c(/C=C/c3nn[nH]n3)c[nH]c2c1 | 100% and 102% | 98.6 | 104 | 102 | 94.2 | 96.3 | 102 | 108
CNCCC(Oc1ccc(C(F)(F)F)cc1)c1ccccc1 (stereo not given) [Fluoxetine HCl] | 75.2% and 82.5% | 88.8 | 63.5 | 75.2 | 68.8 | 81.6 | 63.1 | 74.1
CCCCCCCCCCCCCCCCn1cc[n+](Cc2ccccc2)c1C | 0.26% and 0.36% | 0.22 | 0.21 | 0.19 | 0.01 | 0 | 0.05 | 0.07
O=c1c(O)c(-c2ccc(O)cc2O)oc2cc(O)cc(O)c12 [Morin hydrate (Aurantica)] | 94.3% and 106% | 106 | 108 | 108 | 107 | 107 | 107 | 102
O=C(Cn1cnnn1)N[C@@H]1C(=O)N2C(C(=O)O)=C(CSc3nncs3)CS[C@H]12 [Ceftezole sodium] | 108% and 99.1% | 120 | 101 | 105 | 109 | 110 | 123 | 118
C1=N/C2=N/c3ccc(OCCN4CCCC4)c(c3)COC/C=C/COCc3cccc(c3)C(=C1)N2 [Pacritinib (SB1518)] | 3.78% and 2.31% | 4.47 | 0.41 | 0.42 | 0.21 | 0.25 | 0.2 | 0.32
CC[C@H](Nc1ncnc2[nH]cnc12)c1nc2cccc(F)c2c(=O)n1-c1ccccc1 | 84.3% and 82.3% | 88.8 | 65.6 | 70.5 | 57.3 | 54.8 | 51.2 | 58.6
O=C[C@H](O)[C@@H](O)[C@H](O)CO [Xylose] | 95% and 93.8% | 96 | 90.4 | 96.1 | 91.8 | 95.2 | 103 | 88.2
NC(=O)c1cccc2cn(-c3ccc([C@@H]4CCCNC4)cc3)nc12 [MK-4827(Niraparib) tosylate] | 103% and 99.2% | 87.5 | 48.4 | 64.4 | 21.4 | 7.47 | 41.8 | 47.3
CC(C)C[C@H](NC(=O)CNC(=O)c1cc(Cl)ccc1Cl)B1OC(=O)CC(CC(=O)O)(C(=O)O)O1 (stereo not given in full) [Ixazomib Citrate (MLN9708)] | 2.32% and 2.83% | 4.01 | 0.72 | 2.45 | 0.35 | 0.36 | 0.42 | 1.49
Clc1ccc(C2(c3ccc(-c4cn[nH]c4)cc3)CCNCC2)cc1 | 44.6% and 48.5% | 34.5 | 40.3 | 45 | 24.2 | 12.5 | 21.6 | 27.4
OC(Cn1cncn1)(Cn1cncn1)c1ccc(F)cc1F [Fluconazole] | 112% and 99.8% | 101 | 98 | 107 | 103 | 101 | 96.9 | 95.7
NC1=N[C@@](c2cccc(-c3cncnc3)c2)(c2ccnc(C(F)F)c2)c2cccc(F)c21 | 76.9% and 74.8% | 81.4 | 80.1 | 95.2 | 85.7 | 84.1 | 71.1 | 71.3
COc1ccc(S(=O)(=O)Nc2nc(-c3cccc([N+](=O)[O-])c3)cs2)cc1OC | 104% and 99% | 92.7 | 97.4 | 112 | 93.3 | 100 | 95.4 | 108
CCCCCOc1ccc(-c2ccc(-c3ccc(C(=O)N[C@H]4C[C@@H](O)[C@@H](O)NC(=O)[C@@H]5[C@@H](O)[C@@H](C)CN5C(=O)[C@H]([C@@H](C)O)NC(=O)[C@H]([C@H](O)[C@@H](O)c5ccc(O)cc5)NC(=O)[C@@H]5C[C@@H](O)CN5C(=O)[C@H]([C@@H](C)O)NC4=O)cc3)cc2)cc1 | 77.8% and 78.3% | 80.5 | 95.7 | 94.3 | 82.7 | 84.5 | 77.5 | 82.8
C[C@@H]1CCO[C@H]2Cn3cc(C(=O)NCc4ccc(F)cc4F)c(=O)c(O)c3C(=O)N12 | 84.5% and 87% | 77.5 | 84.3 | 98.4 | 94.1 | 94 | 92 | 98.5
CS(=O)(=O)c1ccc([C@@H](O)[C@@H](CO)NC(=O)C(Cl)Cl)cc1 [Thiamphenicol (Thiophenicol)] | 86.1% and 88.3% | 87.7 | 103 | 101 | 98.5 | 96.8 | 97.3 | 91.2
COC(=O)N[C@H](C(=O)N1CCC[C@H]1c1ncc(-c2ccc(-c3ccc(-c4cnc([C@@H]5CCCN5C(=O)[C@@H](NC(=O)OC)C(C)C)[nH]4)cc3)cc2)[nH]1)C(C)C [Daclatasvir Digydrochloride] | 79.2% and 78.8% | 75.9 | 62.1 | 73.5 | 67.7 | 77.9 | 78.2 | 74
CNC(=O)CN1CCC(Oc2cc3c(Nc4cccc(Cl)c4F)ncnc3cc2OC)CC1 | 85.2% and 96% | 91.9 | 93.6 | 100 | 79.5 | 93.1 | 73.8 | 79.5
Cc1cc(C)nc(SCC(=O)Nc2ncc(Cc3cccc4ccccc34)s2)n1 | 79.2% and 84.5% | 75.5 | 78.5 | 86.9 | 41.1 | 42.4 | 61.4 | 66.4

SMILES | cell viability (K562; SRSF2 genotype: SRSF2 P95H/wt) | cell viability (K562; SRSF2 genotype: SRSF2 wt/wt) [%] | cell viability (MARIMO; SRSF2 genotype: SRSF2 P95H/wt) [%] | cell viability (MARIMO; SRSF2 genotype: SRSF2 wt/wt) [%] | cell viability (MOLM14; SRSF2 genotype: SRSF2 P95H/wt) [%] | cell viability (MOLM14; SRSF2 genotype: SRSF2 wt/wt) [%] | cell viability (OCI-AML2; SRSF2 genotype: P95H/wt) [%] | cell viability (OCI-AML2; SRSF2 genotype: wt/wt) [%]
CC1CNC(=O)NC1=O (stereo not given) [Dihydrothymine] | 102% and 110% | 97.3 | 96.7 | 108 | 97.7 | 103 | 94 | 105
O=c1cc(-c2cccc3c2Sc2ccccc2S3)oc(N2CCOCC2)c1 | 98.7% and 93.1% | 91.2 | 105 | 103 | 93.6 | 95.5 | 85.7 | 88.8
COc1cc2c(cc1OC)CN(C(=O)/C=C/c1c(-c3ccccc3)n(C)c3ncccc13)CC2 | 63.9% and 81.1% | 71.3 | 69.1 | 70.5 | 47.7 | 44.2 | 51.6 | 49
COc1ccc(CCNCc2ccc(OCc3ccc(Cl)nc3)c(OC)c2)cc1OC | 85.6% and 95.4% | 89.8 | 87.4 | 95.2 | 91.9 | 99.9 | 91.4 | 83.5
CO/N=C(\C(=O)N[C@@H]1C(=O)N2C(C(=O)O)=C(CSc3nc(C)c(CC(=O)O)s3)CS[C@H]12)c1csc(N)n1 [Cefodizime Sodium] | 96% and 90.5% | 103 | 100 | 112 | 97.1 | 104 | 99.6 | 107
CC(=O)N1CCC(Nc2cc(C(=O)NC[C@H](O)CN3CCc4ccccc4C3)ncn2)CC1 | 91.8% and 96.6% | 90.9 | 88.8 | 103 | 87.6 | 94.5 | 78.3 | 85.2
CC(C)c1cc2c(N3CCN(C4=NCC(C)(C)S4)CC3)ncnc2s1 [MI-3 (Menin-MLL Inhibitor)] | 75.8% and 67.2% | 67.3 | 75.4 | 55 | 72.2 | 72.3 | 40.6 | 45.1
Cc1c(C)c(NCC(=O)N(C)C2CCN(Cc3ccc(C(N)=O)cc3)CC2)c(C)c(C)c1N | 103% and 95.7% | 100 | 99.4 | 102 | 87.1 | 96.8 | 98.7 | 103
C=CCNC1=C2C[C@@H](C)C[C@H](OC)[C@H](O)[C@@H](C)/C=C(\C)[C@H](OC(N)=O)[C@@H](OC)/C=C\C=C(/C)C(=O)NC(=CC1=O)C2=O [17-AAG (Tanespimycin)] | 20.1% and 29.1% | 25 | 27.3 | 24.3 | 1.11 | 1.2 | 18.8 | 20.6
Cn1cc(-c2[nH]c3cc(NC(=O)[C@H](N)C4CCCCC4)cc4c3c2C=NNC4=O)cn1 | 2.84% and 6.35% | 4.41 | 32.7 | 26.9 | 0.83 | 0.37 | 5.09 | 8.02
C[C@H](NCc1ccc(OCc2cccc(F)c2)cc1)C(N)=O | 102% | 99.9 | 105 | 102 | 98.2 | 98.2 | 115 | 106
Cc1ccc2nc(NCCN)c3ncc(C)n3c2c1 | 37.6% and 36.4% | 34.5 | 7.18 | 3 | 1.38 | 0.62 | 2.44 | 13
C[C@]1(COc2ccc(N3CCC(Oc4ccc(OC(F)(F)F)cc4)CC3)cc2)Cn2cc([N+](=O)[O-])nc2O1 [Delamanid] | 97.1% and 93.5% | 93.5 | 94.6 | 100 | 94.9 | 101 | 83.8 | 88.6
CNc1cc(-c2cccc(Cl)c2Cl)nc(N)n1 | 15.8% and 28.9% | 29.6 | 12.2 | 9.54 | 9.14 | 2.78 | 6 | 11.5
C[C@@H]1O[C@@H]1P(=O)(O)O [fosfomycin tromethamine] | 108% and 107% | 100 | 109 | 114 | 103 | 104 | 106 | 98.6
CC1(C)S[C@@H]2[C@H](NC(=O)Cc3ccccc3)C(=O)N2[C@H]1C(=O)O.CCN(CC)CCOC(=O)c1ccc(N)cc1 [Penicillin G Procaine] | 107% and 104% | 101 | 104 | 118 | 99.7 | 109 | 97.8 | 99.4
COc1cc(Nc2ncc(F)c(Nc3ccc4c(n3)N(COP(=O)(O)O)C(=O)C(C)(C)O4)n2)cc(OC)c1OC | 97.6% and 98.5% | 97.5 | 107 | 114 | 8.88 | 11.4 | 26.3 | 37
CS(=O)(=O)CCNCc1ccc(-c2ccc3ncnc(Nc4ccc(OCc5cccc(F)c5)c(Cl)c4)c3c2)o1 [Lapatinib] | 40.9% and 35.3% | 35.8 | 83.2 | 77.6 | 75.4 | 75.6 | 22.2 | 45.5
CCCCNc1cc(C(=O)O)cc(S(N)(=O)=O)c1Oc1ccccc1 [Bumetanide] | 105% and 102% | 102 | 96.5 | 108 | 105 | 101 | 99.9 | 110
CC[C@@]1(O)C(=O)OCc2c1cc1n(c2=O)Cc2cc3c(CN(C)C)c(O)ccc3nc2-1 [Topotecan] | 20.3% and 28% | 17.5 | 4.92 | 3.84 | 1.67 | 0.8 | 3.47 | 7.65

Source: the supplement of paper PMC10981050
